# According to PubChem BioAssay (Tox21):
# Records with an inconclusive call do not appear. Activity calls are given as the source filed them. Calls follow the shape of the full dose curve.
# Biological target: Thyrotropin receptor (Homo sapiens) (UniProt P16473)
# Test: qHTS assay to identify small molecule agonists of the thyroid stimulating hormone receptor (TSHR) signaling pathway (AID 1224843); also: nearly all actives have a fitted effect of over 45% in size
# Settings: TSHR-HEK293 cells, cAMP HTRF, agonist mode, 30 min; series mostly up to 92.4 µM
# From the text: National Center for Advancing Translational Sciences [NCATS]
# NIH Chemical Genomics Center [NCGC]
# U.S. Environmental Protection Agency [EPA]
# National Institutes of Environmental Health Sciences [NIEHS]
# National Toxicology Program [NTP]
# U.S. Food and Drug Administration [FDA]
# TSHR is the receptor for thyrotropin (thyroid stimulating hormone or TSH), a member of the glycoprotein hormone family. TSH is released by the anterior pituitary gland and is the main regulator of thyroid gland growth and development. Upon binding circulating thyrotropin, a G-protein signal cascade activates adenylyl cyclase and […] cAMP concentration is increased. cAMP is a key second messenger involved extensively in cellular signal transduction pathways associated with the majority of G-protein coupled receptors (GPCRs). The activation of these GPCRs by neurotransmitters, lipids, nucleotides, peptides and hormones results in the activation or the inhibition of plasma membrane-bound adenylate cyclase through heterotrimeric G-proteins. A cell-based TSHR assay was used to screen the Tox21 10K library for compounds that can modulate TSHR in agonist mode.
# Tox21 Assay Protocol Summary:
# TSHR-Hek293 cells were dispensed at 800 cells/4uL/well in 1536-well white plates using a Multidrop dispenser. […] The plates were incubated at room temperature for 30 min. 2.5 ul/well of cAMP-d2 and 2.5ul/well of anti-cAMP-cryptate was added respectively into the assay plates using a Flying Reagent Dispenser. After 1 hr incubation at room temperature, the fluorescence intensity in the plates was measured using an Envision plate reader. Each test compound was measured at 15 concentrations and in triplicates.
# % is scaled to controls: 0 for no effect and ±100 for the full control effect.
# Sequence of Thyrotropin receptor (Homo sapiens) (P16473 whole entry, looked up): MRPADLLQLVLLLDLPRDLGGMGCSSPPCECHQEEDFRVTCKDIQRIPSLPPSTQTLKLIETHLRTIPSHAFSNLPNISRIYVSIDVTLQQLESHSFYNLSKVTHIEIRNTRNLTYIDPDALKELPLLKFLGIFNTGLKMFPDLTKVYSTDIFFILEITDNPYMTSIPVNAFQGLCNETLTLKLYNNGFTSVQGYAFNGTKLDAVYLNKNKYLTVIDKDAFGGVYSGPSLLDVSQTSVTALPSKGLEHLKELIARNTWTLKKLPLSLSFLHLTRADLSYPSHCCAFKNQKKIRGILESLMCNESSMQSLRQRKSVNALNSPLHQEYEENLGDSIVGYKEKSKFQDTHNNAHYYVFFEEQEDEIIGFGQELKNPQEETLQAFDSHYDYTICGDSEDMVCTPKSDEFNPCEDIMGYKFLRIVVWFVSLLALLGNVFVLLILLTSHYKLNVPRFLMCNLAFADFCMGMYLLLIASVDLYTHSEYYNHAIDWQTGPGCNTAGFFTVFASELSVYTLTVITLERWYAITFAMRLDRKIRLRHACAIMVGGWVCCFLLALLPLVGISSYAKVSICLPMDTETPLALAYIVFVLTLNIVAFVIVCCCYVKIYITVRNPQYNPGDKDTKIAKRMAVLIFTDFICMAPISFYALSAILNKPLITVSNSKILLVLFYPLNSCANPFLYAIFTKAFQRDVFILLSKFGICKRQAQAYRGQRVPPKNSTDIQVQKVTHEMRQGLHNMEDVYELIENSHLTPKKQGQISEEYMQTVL
SMILES,outcome,activation
CN[C@@H]1[C@H](O)[C@H](NC)[C@H]2O[C@@]3(O)C(=O)C[C@@H](C)O[C@H]3O[C@@H]2[C@H]1O,inactive,
C[CH2][Ge]([Cl])([CH2]C)[CH2]C,inactive,
CO/N=C(/C(=O)N[C@@H]1C(=O)N2C(C(=O)O)=C(Cn3nnc(C)n3)CS[C@H]12)c1csc(N)n1,inactive,
C/C=C(\C)C(=O)OCC/C=C\CC,inactive,
Cc1cccc(Nc2ccncc2S(=O)(=O)NC(=O)NC(C)C)c1,inactive,
C=CCOc1cc(Cl)ccc1C(=O)NCCN(CC)CC,inactive,
CCC(O)C(C)(C)C (stereo not given),inactive,
Nc1cc(S(=O)(=O)O)ccc1S(=O)(=O)O,inactive,
CCCCOC(=O)C(C)OC(=O)CCC (stereo not given),inactive,
Nc1cc(C(=O)O)ccc1Cl,inactive,
C=C(C)[C@@H]1CC[C@@H](C)C[C@@H]1O,inactive,
CC(C)(c1ccc(Oc2ccc3c(c2)C(=O)OC3=O)cc1)c1ccc(Oc2ccc3c(c2)C(=O)OC3=O)cc1,inactive,
CC(C)CCCCCCOC(=O)C1CCCCC1C(=O)OCCCCCCC(C)C (stereo not given),inactive,
CCCCCCCCCCCCC,inactive,
c1ccc(CNc2ncnc3nc[nH]c23)cc1,inactive,
C[C@H](CCC(=O)NCC(=O)O)[C@H]1CC[C@H]2[C@@H]3[C@H](O)C[C@@H]4C[C@H](O)CC[C@]4(C)[C@H]3C[C@H](O)[C@]12C,inactive,
CCCCC(C)C(=O)O (stereo not given),inactive,
CN[C@@H]1[C@@H](O)[C@@H](O[C@@H]2[C@H](O)[C@H](O[C@H]3OC(CN)=CC[C@H]3N)[C@@H](N)C[C@H]2N)OCC1(C)O (stereo not given in full),inactive,
O=S(=O)(O)CCO,inactive,
O=c1[nH]c(=O)c2[nH]c(=O)[nH]c2[nH]1,,0.91% [at 8.39 µM] (inactive)

SMILES,outcome,activation
CCCCCCCC/C=C\CCCCCCCC(=O)OC[C@@H](O)[C@H]1OC[C@H](O)[C@H]1O,inactive,
CCCCCC1Nc2cc(C(F)(F)F)c(S(N)(=O)=O)cc2S(=O)(=O)N1 (stereo not given),inactive,
O=C(/C=C/c1ccccc1)NCCO,inactive,
O=C1OC(=O)c2cc(Oc3ccc4c(c3)C(=O)OC4=O)ccc21,inactive,
CCCCCC1CCCC(=O)O1 (stereo not given),inactive,
O=C(O)c1ccc(OCCN2CCCCC2)cc1,inactive,
CC(Cl)COP(=O)(OCC(C)Cl)OCC(C)Cl (stereo not given),inactive,
CCOC(=O)C(=O)c1csc(NC=O)n1,inactive,
CCCCCCCCCCCCCCCC(=O)NCCO,inactive,
C[C@H](CCC(=O)O)[C@H]1CC[C@H]2[C@@H]3[C@H](O)C[C@@H]4C[C@H](O)CC[C@]4(C)[C@H]3C[C@H](O)[C@]12C,inactive,
CCC1Nc2cc(Cl)c(S(N)(=O)=O)cc2S(=O)(=O)N1 (stereo not given),inactive,
Cc1nc([N+](=O)[O-])cn1-c1ccc([N+](=O)[O-])cc1,inactive,
CC(C)(C)c1ccc(C=O)cc1,inactive,
CCN(CC)C(=O)C1CN2CCc3cc(OC)c(OC)cc3C2CC1OC(C)=O (stereo not given),inactive,
O=C(O)Cc1cccc(-c2cc(CCCCCCc3ccc(O[C@H]4O[C@H](CO)[C@@H](O)[C@H](O)[C@@H]4O)c(-c4cccc(CC(=O)O)c4)c3)ccc2O[C@H]2O[C@H](CO)[C@@H](O)[C@H](O)[C@@H]2O)c1,,2.03% [at 0.349 µM] (inactive)
CCCCCCCCOC(C)=O,inactive,
C=CCOC(=O)c1ccc(C(=O)OCC=C)c(C(=O)OCC=C)c1,inactive,
O=C1OC(=O)c2ccccc21,inactive,
COc1cc([N+](=O)[O-])ccc1N,inactive,
CCCCC[Si](OCC)(OCC)OCC,inactive,
